Assay outcomes as filed in PubChem BioAssay.
Hits are enriched below; roughly 3% of the tested compounds scored in any of these assays.
SENP7 inh: SENP7 protease inhibition; Q9BQF6; recombinant SENP7, Z-RLRGG-aminoluciferin luminescence, 40 min; inhibition, % at 5 µM; 1.5% of 330,000 active; AID 434973;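 active means inhibition above about 50% at the single test dose, limit read from the data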
SENP8 block-1: SENP8 (human) protease inhibition | recombinant SENP8, Nedd8 substrate fluorescence | inhibition, % at 20 µM | 0.64% of 360,000 active; in the data active means inhibition mostly above about 40%, no sharp cut-off; inactive means mostly below about 27%
Target sequence (Q96LD8 whole entry, looked up): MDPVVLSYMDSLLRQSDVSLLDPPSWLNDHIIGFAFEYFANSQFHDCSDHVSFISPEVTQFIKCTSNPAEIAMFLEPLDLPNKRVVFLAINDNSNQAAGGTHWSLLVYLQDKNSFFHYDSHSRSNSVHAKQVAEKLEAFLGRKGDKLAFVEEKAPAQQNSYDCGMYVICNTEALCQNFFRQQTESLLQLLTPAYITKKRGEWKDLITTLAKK
TRAIL sens C8: sensitizes caspase-8 expressing cells to TRAIL; NB7+C8 cells + TRAIL, ATPlite viability luminescence; inhibition (viability loss, TRAIL sensitization), % at 10 µM; 1% of 360,000 active; AID 624354;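 active means compounds causing at least 50% loss of cell viability in the single-dose screen, relative to plate controls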
SENP8 block-2: blocks the human protease SENP8; 1.2% of 330,000 active; purified SENP8, Z-RLRGG-aminoluciferin cleavage, luminescence; inhibition, % at 10 µM; Q96LD8; in the data active means inhibition above about 50%
PPC-1+TRAIL kill: kills PPC-1 cancer cells in the presence of TRAIL; AID 1443; cell killing (% activity), % at 4 µM or 5 µM; 0.41% of 220,000 active; PPC-1 cells + TRAIL, ATPLite viability luminescence;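 active means cell killing above 50% in the first pass at 4 µM, then a duplicate retest at 5 µM averaging 50% or more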
SENP6 block: blocks the human protease SENP6. Q9GZR1. Recombinant SENP6 catalytic domain, aminoluciferin luminescence. inhibition, % at 10 µM. 1.8% of 330,000 active. AID 2599;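 active means inhibition above about 50% at the single tested dose, limit read from the data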
SENP8 conf: confirmation of human SENP8 protease inhibitors. shares compounds with SENP7 inh. Recombinant SENP8, Z-RLRGG-aminoluciferin luminescence, 60 min. inhibition, % at 12.5 µM. 40% of 6,200 active;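 active means mean inhibition across replicates above about 50%, limit read from the data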
SENP6 conf: human SENP6 inhibition, confirmed; 58% of 6,200 active; inhibition, % at 12.5 µM; recombinant SENP6, Z-RLRGG-aminoluciferin luminescence; shares compounds with SENP7 inh
SENP7 confirm: confirmation of human SENP7 protease inhibitors. shares compounds with SENP7 inh. recombinant SENP7, Z-RLRGG-aminoluciferin luminescence, 40 min. inhibition, % at 12.5 µM. 69% of 6,200 active
Casp3 SENP sel: selectivity test for SENP inhibitors: human caspase-3 inhibition | shares compounds with SENP7 inh | purified caspase-3, Z-DEVD-aminoluciferin luminescence, 60 min | 60% of 6,200 active | AID 488918 | inhibition, % at 12.5 µM;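 active means mean inhibition above about 50%, limit read from the data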
Target sequence (P42574 28-227 limits assumed): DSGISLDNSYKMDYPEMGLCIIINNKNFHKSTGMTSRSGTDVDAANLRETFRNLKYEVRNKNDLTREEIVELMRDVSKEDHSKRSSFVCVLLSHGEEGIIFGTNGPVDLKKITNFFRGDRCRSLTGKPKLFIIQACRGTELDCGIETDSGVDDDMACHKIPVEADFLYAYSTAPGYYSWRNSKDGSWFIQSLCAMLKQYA
Luc interf: interferes with luciferase luminescence in SENP counter-screen. inhibition, % at 12.5 µM. 39% of 6,200 active. shares compounds with SENP7 inh. Pre-incubated SENP8/Z-RLRGG-aminoluciferin, luciferase luminescence interference;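 active means mean inhibition above about 50% when retested at one dose, limit read from the data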
Each line names hits and unclear results; the compound was inactive in the other large screens (follow-up assays come after a bar, where shown).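 How the source made its calls, unless noted: active means mean inhibition above about 50% in the one-dose retest (limit read from the data); inactive means the rest.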

CC12CCC(=O)C=C1C(F)CC1C2C(O)CC2(C)C1CCC2(O)C(=O)CO (stereo unspecified)	none (no result: SENP7 inh, SENP8 block-2, PPC-1+TRAIL kill, SENP6 block)
CC(=O)NC(c1ccc(F)c(F)c1)c1nc(-c2cnc3ccccc3c2)cs1 (stereo unspecified)	none (no result: SENP7 inh, SENP8 block-2, PPC-1+TRAIL kill, SENP6 block)
N#C/C(=C/C1=C(N2CCOCC2)C(=C/c2cccc([N+](=O)[O-])c2)/CC1)C(=O)Nc1ccccc1F	none (no result: SENP7 inh, SENP8 block-2, PPC-1+TRAIL kill, SENP6 block)
O=C(NCc1ccccc1Cl)c1cc(=O)[nH]c2ccccc12	none (no result: PPC-1+TRAIL kill)
Cc1ccc2oc3nc(C)c(C(=O)O)cc3c(=O)c2c1	SENP7 inh 92, SENP8 block-2 81, SENP6 block 88 | SENP8 conf inactive | SENP6 conf inactive | SENP7 confirm 68 | Casp3 SENP sel 80 | Luc interf 56
CN1CCN(c2ccc(NC(=O)c3cccc(OCc4ccccc4)c3)cc2)CC1	SENP6 block 59 | SENP8 conf inactive | SENP6 conf inactive | SENP7 confirm inactive | Casp3 SENP sel inactive | Luc interf inactive
O=C(Nc1nc2c(F)c(F)c(F)cc2s1)c1ccco1	SENP8 block-2 53, SENP6 block 68 (no result: PPC-1+TRAIL kill) | SENP8 conf inactive | SENP6 conf inactive | SENP7 confirm 78 | Casp3 SENP sel 52 | Luc interf inactive
O=C(O)c1ccc(-c2ccc(OS(=O)(=O)c3ccccc3F)cc2)cc1	SENP6 block 56.5 (no result: PPC-1+TRAIL kill) | SENP8 conf inactive | SENP6 conf inactive | SENP7 confirm 59.8 | Casp3 SENP sel inactive | Luc interf inactive
COc1ccc(C2(c3ccc(OC)cc3)NC(=O)N(CC(=O)NC3(C#N)CCCCC3)C2=O)cc1	none (no result: PPC-1+TRAIL kill)
CCn1ccc(C(=O)Nc2ccccc2Cl)n1	SENP7 inh 50, SENP6 block 53 | SENP8 conf inactive | SENP6 conf inactive | SENP7 confirm 76 | Casp3 SENP sel 72 | Luc interf 56
Cc1cc(C)cc(OCCCCn2cncn2)c1	none (no result: PPC-1+TRAIL kill)
COc1ccccc1N1CCN(C(=O)C2CCN(S(=O)(=O)c3ccccc3)CC2)CC1	none
CCOCc1c(C(=O)Nc2ccccc2N2CCN(C)CC2)oc2ccccc12	none (no result: PPC-1+TRAIL kill)
Oc1cccc(/C=C/c2ccc3cccc(O)c3n2)c1	SENP7 inh 96.4, SENP8 block-2 94.4, SENP6 block 94.0 (no result: PPC-1+TRAIL kill) | SENP8 conf 97.4 | SENP6 conf 98.5 | SENP7 confirm 102.1 | Casp3 SENP sel 91.8 | Luc interf 97.3
Cc1ccc(NC(=O)c2ccn(C)n2)c(Br)c1	SENP6 block 61 | SENP8 conf inactive | SENP6 conf inactive | SENP7 confirm 81 | Casp3 SENP sel 68 | Luc interf 61
O=C1c2ccccc2S(=O)(=O)c2cc(N3CCN(c4ccccc4)CC3)ccc21	none (no result: SENP8 block-1, TRAIL sens C8, PPC-1+TRAIL kill)
CCOc1ccccc1CNC(=O)Cn1ccc2cc(S(=O)(=O)N3CCC(C)CC3)ccc21	none (no result: PPC-1+TRAIL kill)
Cc1ccc(NC(=O)Nc2cccs2)cc1	SENP8 block-2 55.2, SENP6 block 64.2 | SENP8 conf inactive | SENP6 conf 55.7 | SENP7 confirm 87.4 | Casp3 SENP sel 64.8 | Luc interf inactive
CCOC(=O)c1cnc(SCCc2ccccc2)nc1N	SENP6 block 58 | SENP8 conf inactive | SENP6 conf inactive | SENP7 confirm inactive | Casp3 SENP sel inactive | Luc interf inactive
O=[N+]([O-])c1ccc2c(c1N1CCCCC1)=NC1(CCCCC1)[N+]=2[O-]	none
N#Cc1ccc(NC(=O)c2cc(-c3cccs3)on2)cc1	SENP6 block 58 | SENP8 conf inactive | SENP6 conf inactive | SENP7 confirm inactive | Casp3 SENP sel inactive | Luc interf inactive
CCc1noc(C)c1C(=O)OCC(=O)NCc1ccccc1OC	none (no result: PPC-1+TRAIL kill)
Cc1csc2nc(CSc3ccc(Cl)cc3)cn12	SENP7 inh 53, SENP6 block 80 | SENP8 conf 78 | SENP6 conf 77 | SENP7 confirm 92 | Casp3 SENP sel 67 | Luc interf 72
CCOc1cc(/C=N/NC(=O)c2cc(C)n(-c3ccc(F)cc3)c2C)ccc1O	none
Cc1cc(C)nc(NC(=O)/C=C/c2ccc3c(c2)OCO3)c1	SENP7 inh 90.5, TRAIL sens C8 64.2, SENP8 block-2 71.1, PPC-1+TRAIL kill 56.4, SENP6 block 86.2 | SENP8 conf inactive | SENP6 conf 72.9 | SENP7 confirm 99.8 | Casp3 SENP sel 87.5 | Luc interf 51.7
NNc1nc2c(-c3ccc(Cl)cc3)nnn2c2ccccc12	SENP6 block 85 | SENP8 conf inactive | SENP6 conf inactive | SENP7 confirm inactive | Casp3 SENP sel inactive | Luc interf inactive
COc1cc(-c2cc(C(=O)N3CCN(c4ccccn4)CC3)c3ccccc3n2)cc(OC)c1OC	none (no result: PPC-1+TRAIL kill)
CCOc1cc(CNc2ccc3cn[nH]c3c2)ccc1OC	SENP7 inh 59, SENP8 block-2 53, SENP6 block 68 | SENP8 conf inactive | SENP6 conf inactive | SENP7 confirm inactive | Casp3 SENP sel inactive | Luc interf inactive
CCCCOc1ncnc2c1[nH]c1ccc(OC)cc12	SENP7 inh 77 (no result: SENP8 block-1, TRAIL sens C8) | SENP8 conf inactive | SENP6 conf inactive | SENP7 confirm inactive | Casp3 SENP sel inactive | Luc interf inactive
Cc1cc(C)cc(Nc2nc3ccccc3c(=O)[nH]2)c1	none
O=C(OCC(=O)N1CCc2ccccc21)c1ccccc1[N+](=O)[O-]	SENP7 inh 91.3, SENP8 block-2 85.8, SENP6 block 86.6 (no result: PPC-1+TRAIL kill) | SENP8 conf 93.8 | SENP6 conf 94.3 | SENP7 confirm 101.7 | Casp3 SENP sel 94.9 | Luc interf 74.5
COc1ccc(C(=O)NNC(=O)C(=O)Nc2ccc(C)cc2)cc1	none (no result: PPC-1+TRAIL kill)
NC(=O)c1ccccc1N/C=C/C(=O)c1ccccc1	SENP7 inh 91, TRAIL sens C8 57, SENP8 block-2 88, SENP6 block 94 | SENP8 conf 87 | SENP6 conf 95 | SENP7 confirm 102 | Casp3 SENP sel 96 | Luc interf 81
